Records with an inconclusive call do not appear. Activity calls are given as the source filed them. Calls come from the whole dose curve; as a rule, active = well fitted cell-killing curve with a large enough effect in the repeat runs (not every such curve was filed as active); inconclusive = weak or mixed curves, or effect the other way; inactive = no such curve, though single readings can be large or run the other way.
Experiment: qHTS assay to identify small molecule antagonists of the estrogen related receptor signaling pathway with the pleiotropic PPARgamma coactivator (PGC) from Tox21 10K library - cell viability counter screen (AID 1224840); note: nearly all actives have a fitted effect of over 40% in size
Conditions: PGC/ERR reporter cells viability, CellTiter-Fluor, 17.5 h; series mostly up to 92.4 µM; viability change, negative = cytotoxic: at the top concentration
Source text: National Center for Advancing Translational Sciences [NCATS]
NIH Chemical Genomics Center [NCGC]
U.S. Environmental Protection Agency [EPA]
National Institutes of Environmental Health Sciences [NIEHS]
National Toxicology Program [NTP]
U.S. Food and Drug Administration [FDA]
Estrogen related receptors (ERRs), the first orphan nuclear receptors discovered, play an important role in the control of cellular energy metabolism. ERRs are required for high-energy production in response to the environmental challenges. The pleiotropic PPARgamma coactivator (PGC) is a major partner of ERR and a key regulator in energy homeostasis. Together they have been implicated in the etiology of metabolic disorders such as Type 2 diabetes and metabolic syndrome. ERR-alpha was also identified as an adverse marker for breast cancer progression; ERR-alpha-positive tumors have a poor prognosis. To screen and to identify environmental compounds that perturb the ERR and PGC/ERR signaling pathways could provide valuable information for potential therapeutic or preventive measures in the treatment of metabolic disease. To differentiate true PGC/ERR antagonists or agonist from cytotoxic substances, the assay is multiplexed with cell viability assay.
Tox21 Assay Protocol Summary:
The PGC/ERR cells were dispensed at 2,000 cells/5 ul/well in 1536-well white plates using a Multidrop dispenser. After the assay plates were incubated at a 37 C/5% CO2 incubator for 6 hours, 23 nL of compounds dissolved in DMSO, positive and negative controls or DMSO only was transferred to the assay plate by a pin tool. The plates were incubated at 37 C for 17.5 hours. 1 ul/well of CellTiter-Fluor reagent was added into the assay plates using a Flying Reagent Dispenser. After 30-minute incubation at 37 C/5% CO2, the fluorescence intensity in the plates was measured using a ViewLux plate reader.
% is set by controls: 0 for no effect and ±100 for the full control effect.

| Compound | viability change, negative = cytotoxic |
| --- | --- |
| C=O | -3% (inactive) |
| ICCc1ccccc1 | -1.63% (inactive) |
| CCN(CC)CCNC(=O)COc1ccc(Cl)cc1 | 7.72% [at 42.5 µM] (inactive) |
| OCC(CBr)(CBr)CBr | 6.01% (inactive) |
| COC(=O)c1ccc2cc(C(=O)OC)ccc2c1 | 1.78% [at 19 µM] (inactive) |
| CCCCCCCCCCCCCCCCOP(=O)([O-])OCC[N+](C)(C)C | 1.26% [at 42.5 µM] (inactive) |
| O=C1CCCc2ccccc21 | 8.47% (inactive) |
| CCCNC(C)C(=O)Nc1c(C)csc1C(=O)OC (stereo not given) | 2.16% [at 42.5 µM] (inactive) |
| CC1CN(c2ccccc2)NC1=O (stereo not given) | 6% (inactive) |
| O=C1CCCCC1C1CCCCC1 (stereo not given) | 5.82% (inactive) |
| COC(C)CCO (stereo not given) | 3.05% (inactive) |
| O=C(O)c1cccc(Cl)c1Cl | 6.78% (inactive) |
| COc1ccccc1OCC(O)COC(N)=O (stereo not given) | 14.4% [at 42.5 µM] (inactive) |
| CN1CCN(C2=Nc3cc(F)ccc3Cc3ccccc32)CC1 | -8.9% [at 42.5 µM] (inactive) |
| CC1(O)CSC(C)(O)CS1 (stereo not given) | 7.4% (inactive) |
| CCCc1c2oc(C(=O)O)cc(=O)c2cc2c(=O)cc(C(=O)O)n(CC)c12 | 5.61% [at 42.5 µM] (inactive) |
| CC(C)(CO)[C@@H](O)C(=O)NCCC(=O)O | 1.17% (inactive) |
| Cc1cc2nc(N)sc2cc1C | 2.49% (inactive) |
| CCc1cc(Cl)c(OC)c(C(=O)NC[C@@H]2CCCN2CC)c1O | 5.71% [at 42.5 µM] (inactive) |
| CCCNC(C)(C)COC(=O)c1ccccc1 | 1.14% [at 42.5 µM] (inactive) |

| Compound | viability change, negative = cytotoxic |
| --- | --- |
| NC(=O)Cc1cccc(C(=O)c2ccccc2)c1N | -0.0428% [at 42.5 µM] (inactive) |
| Cc1ccccc1C(=O)Nc1ccc(C(=O)N2CCCC(O)c3cc(Cl)ccc32)c(C)c1 (stereo not given) | 6.03% [at 42.5 µM] (inactive) |
| O=c1[nH]cnc2c1ncn2[C@@H]1O[C@H](CO)[C@@H](O)[C@H]1O | 2.69% [at 42.5 µM] (inactive) |
| CN1CCN(N)CC1 | 11.7% [at 42.5 µM] (inactive) |
| CCCC1CCC(=O)O1 (stereo not given) | 5.85% (inactive) |
| CN1C(=O)CC(c2ccccc2)C1=O (stereo not given) | 1.51% [at 42.5 µM] (inactive) |
| CCCN(CCC)C(=O)C(CCC(=O)O)NC(=O)c1ccccc1 (stereo not given) | -1.55% [at 42.5 µM] (inactive) |
| COC(=O)/C=C(/C)N | 19.4% [at 42.5 µM] (inactive) |
| O=C1CCN(c2ccccc2)N1 | -28.2% (inactive) |
| NC1=NCC2c3ccccc3Cc3ccccc3N12 (stereo not given) | 1.1% [at 42.5 µM] (inactive) |
| C/C(=N\O)[C@@H](C)NCC(C)(C)CN[C@H](C)/C(C)=N/O | -6.17% [at 42.5 µM] (inactive) |
| CC(C)C(=O)OCC(C)(C)C(O)C(C)C (stereo not given) | 0.948% (inactive) |
| COc1nc(C)nc(NC(=O)NS(=O)(=O)c2ccccc2OCCCl)n1 | 7.09% (inactive) |
| O=C(O)[C@@H](O)[C@H](O)[C@H](O)[C@@H](O)C(=O)O | 0.948% [at 42.5 µM] (inactive) |
| Cc1ccc(C(C)C)cc1O | 4.11% (inactive) |
| C=CCCC=C | 2.77% (inactive) |
| CCOC(=O)CS | -9.07% (inactive) |
| Oc1ccccc1C=NCc1ccccc1 | 10.7% [at 42.5 µM] (inactive) |
| COC(=O)C(C)O (stereo not given) | 9.84% (inactive) |
| COc1cc2c(cc1N)oc1ccccc12 | -8.46% (inactive) |

Reference: PubChem BioAssay (Tox21)
